Measurements published in the supplement of paper PMC10849652.
The full data set covers some 8,800 targets. This sample favours those with a hit. About 0.5% of all pairs of compound and target were hits.

Assays:
Assay in all cases: log2 fold change, soluble protein after heating vs DMSO (PISA); higher = thermal stabilisation; K562 lysate, 10 uM; active = over 0.2 and 3.5 SD of the protein, either way, in both replicates (recomputed)
alvocidib = compound: CN1CC[C@H](c2c(O)cc(O)c3c(=O)cc(-c4ccccc4Cl)oc23)[C@H](O)C1 [alvocidib]
In short: (§1)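 Soluble protein was defined as the supernatant remaining after 21,000xg for 90 min, following pooling of heated aliquots and adjustment to 0.5% NP-40 at 4°C. Before that, crude K562 extract at 1 mg/mL protein in PBS pH 7.4 with 1 mM MgCl2 was treated with 10 μM compound for 30 min and heated for 3 min across 48°C-58°C. Quantification used TMTpro 16plex LC-MS/MS with channel sums equalised, and values are log-two fold changes in thermal stability relative to solvent controls from duplicates.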

Tubastatin A = compound: CN1CCc2c(c3ccccc3n2Cc2ccc(C(=O)NO)cc2)C1 [Tubastatin A]
In short: as §1

[1] = compound: CNC(=O)C1=CC=CC=C1NC2=NC(=NC=C2Cl)NC3=C(C=C(C=C3)N4CCOCC4)OC
In short: as §1

defactinib = compound: CNC(=O)c1ccc(Nc2ncc(C(F)(F)F)c(NCc3nccnc3N(C)S(C)(=O)=O)n2)cc1 [defactinib]
In short: as §1

[2] = compound: CNc1nc(-c2ccc3c(N)n[nH]c3c2)cc(N2C[C@@H](C(=O)NC3CCCCC3)CC[C@H]2C)n1
In short: as §1

encorafenib = compound: COC(=O)N[C@@H](C)CNc1nccc(-c2cn(C(C)C)nc2-c2cc(Cl)cc(NS(C)(=O)=O)c2F)n1 [encorafenib]
In short: as §1

[3] = compound: COC(=O)[C@H](CCSC)NC(=O)C1=C(C=C(C=C1)NC[C@H](CS)N)C2=CC=CC=C2
In short: as §1

alisertib = compound: COc1cc(Nc2ncc3c(n2)-c2ccc(Cl)cc2C(c2c(F)cccc2OC)=NC3)ccc1C(=O)O [alisertib]
In short: as §1

[4] = compound: COc1cc2nc(-c3cc(F)ccc3O)nc(N[C@@H]3CNC[C@H]3C(C)(C)O)c2cc1OC
In short: as §1

gefitinib = compound: COc1cc2ncnc(Nc3ccc(F)c(Cl)c3)c2cc1OCCCN1CCOCC1 [gefitinib]
In short: as §1

Measured: log2 fold change

CTNNBL1 (UniProt Q8WYA6)
Sequence of UniProt Q8WYA6 (Q8WYA6 whole entry, looked up): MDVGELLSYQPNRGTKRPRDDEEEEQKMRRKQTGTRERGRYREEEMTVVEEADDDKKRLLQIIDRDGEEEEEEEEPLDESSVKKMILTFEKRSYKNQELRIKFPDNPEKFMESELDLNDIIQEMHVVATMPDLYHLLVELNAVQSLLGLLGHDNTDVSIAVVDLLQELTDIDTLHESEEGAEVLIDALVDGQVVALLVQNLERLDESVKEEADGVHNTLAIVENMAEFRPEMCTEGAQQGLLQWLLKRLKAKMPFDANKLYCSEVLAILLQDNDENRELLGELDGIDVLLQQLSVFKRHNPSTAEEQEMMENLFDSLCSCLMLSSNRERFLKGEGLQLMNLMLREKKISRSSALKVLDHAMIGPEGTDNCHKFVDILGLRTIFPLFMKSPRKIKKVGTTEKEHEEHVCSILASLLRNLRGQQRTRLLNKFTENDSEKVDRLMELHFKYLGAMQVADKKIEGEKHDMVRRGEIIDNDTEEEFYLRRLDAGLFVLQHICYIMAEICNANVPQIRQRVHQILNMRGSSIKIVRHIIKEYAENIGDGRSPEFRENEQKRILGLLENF
active: [2] 0.417
inactive: alvocidib 0.027 | Tubastatin A 0.148 | [1] -0.004 | defactinib -0.015 | encorafenib 0.023 | [3] 0.101 | alisertib -0.013 | [4] -0.027 | gefitinib 0.022

CUL1 (UniProt Q13616)
Sequence of UniProt Q13616 (Q13616 whole entry, looked up): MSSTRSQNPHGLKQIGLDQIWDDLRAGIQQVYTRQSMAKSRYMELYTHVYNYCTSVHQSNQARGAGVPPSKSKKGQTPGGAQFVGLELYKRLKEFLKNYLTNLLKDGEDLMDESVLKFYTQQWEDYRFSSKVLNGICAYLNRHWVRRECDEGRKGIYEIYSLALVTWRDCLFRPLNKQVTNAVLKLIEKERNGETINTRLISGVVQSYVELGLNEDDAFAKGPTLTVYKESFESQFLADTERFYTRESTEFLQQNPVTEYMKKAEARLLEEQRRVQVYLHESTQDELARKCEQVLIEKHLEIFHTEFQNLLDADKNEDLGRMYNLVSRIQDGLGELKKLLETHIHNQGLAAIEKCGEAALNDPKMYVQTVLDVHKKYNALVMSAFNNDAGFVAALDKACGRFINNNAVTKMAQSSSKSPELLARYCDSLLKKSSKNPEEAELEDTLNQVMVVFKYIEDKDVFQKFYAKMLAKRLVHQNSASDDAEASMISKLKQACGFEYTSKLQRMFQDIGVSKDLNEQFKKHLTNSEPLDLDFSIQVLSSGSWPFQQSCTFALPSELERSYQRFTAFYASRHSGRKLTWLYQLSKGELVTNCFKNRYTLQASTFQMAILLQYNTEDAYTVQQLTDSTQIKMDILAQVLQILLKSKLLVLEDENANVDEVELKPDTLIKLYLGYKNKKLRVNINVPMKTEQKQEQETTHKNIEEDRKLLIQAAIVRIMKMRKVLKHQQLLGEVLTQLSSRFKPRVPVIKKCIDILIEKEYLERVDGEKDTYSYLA
inactive: alvocidib -0.008 | Tubastatin A 0.008 | [1] 0.001 | defactinib -0.019 | [2] 0.013 | encorafenib 0 | [3] -0.042 | alisertib -0.01 | [4] 0.011 | gefitinib -0.038

CPT1A (UniProt P50416)
inactive: Tubastatin A 0.261 | [1] 0.004 | defactinib -0.053 | [2] 0.113 | encorafenib 0.036 | [3] 0.078 | alisertib -0.014 | [4] -0.051 | gefitinib 0.031
active: alvocidib 0.407

CSNK2A1 (UniProt P68400)
active: [1] 0.337
inactive: alvocidib 0.077 | Tubastatin A 0.019 | defactinib 0.056 | [2] -0.002 | encorafenib -0.004 | [3] -0.005 | alisertib 0.012 | [4] 0.112 | gefitinib -0.024

CXorf38 (UniProt Q8TB03)
Sequence of UniProt Q8TB03 (Q8TB03 whole entry, looked up): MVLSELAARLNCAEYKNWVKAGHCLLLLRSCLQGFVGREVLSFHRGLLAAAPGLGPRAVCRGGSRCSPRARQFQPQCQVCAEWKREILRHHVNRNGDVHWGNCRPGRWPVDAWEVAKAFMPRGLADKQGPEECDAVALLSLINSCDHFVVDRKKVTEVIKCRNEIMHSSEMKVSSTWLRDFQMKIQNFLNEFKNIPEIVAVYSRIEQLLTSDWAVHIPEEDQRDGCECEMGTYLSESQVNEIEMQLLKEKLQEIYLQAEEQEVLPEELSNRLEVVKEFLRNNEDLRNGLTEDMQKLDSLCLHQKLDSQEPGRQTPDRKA
inactive: alvocidib 0 | Tubastatin A 0.039 | [1] 0.04 | defactinib -0.012 | [2] -0.016 | encorafenib 0.02 | [3] -0.012 | alisertib -0.021 | [4] -0.058 | gefitinib -0.056

CSPP1 (UniProt Q1MSJ5)
inactive: alvocidib -0.031 | Tubastatin A -0.03 | [1] -0.028 | defactinib -0.086 | [2] 0.095 | encorafenib 0.119 | [3] -0.195 | alisertib 0.027 | [4] 0.218 | gefitinib -0.054

COQ8A (UniProt Q8NI60)
inactive: alvocidib 0.051 | Tubastatin A -0.06 | [1] 0.384 | defactinib 0 | [2] 0.079 | encorafenib 0.145 | [3] -0.009 | alisertib -0.023 | [4] 0.009 | gefitinib 0.447

CKAP2 (UniProt Q8WWK9)
inactive: alvocidib -0.059 | Tubastatin A -0.009 | [1] 0.071 | defactinib -0.075 | [2] 0.028 | encorafenib 0.097 | [3] -0.092 | alisertib -0.044 | [4] 0.049 | gefitinib 0.06

COASY isoform 2 (UniProt Q13057)
inactive: alvocidib 0.015 | Tubastatin A -0.124 | [1] -0.003 | defactinib 0.064 | [2] -0.023 | encorafenib -0.012 | [3] 0.032 | alisertib 0.023 | [4] -0.025 | gefitinib -0.005

DPM1 (UniProt O60762)
inactive: alvocidib 0.084 | Tubastatin A 0.055 | [1] -0.005 | defactinib 0.037 | [2] 0.041 | encorafenib 0.01 | [3] 0.083 | alisertib 0.047 | [4] 0.013 | gefitinib -0.041

CSNK2B (UniProt P67870)
Sequence of UniProt P67870 (P67870 whole entry, looked up): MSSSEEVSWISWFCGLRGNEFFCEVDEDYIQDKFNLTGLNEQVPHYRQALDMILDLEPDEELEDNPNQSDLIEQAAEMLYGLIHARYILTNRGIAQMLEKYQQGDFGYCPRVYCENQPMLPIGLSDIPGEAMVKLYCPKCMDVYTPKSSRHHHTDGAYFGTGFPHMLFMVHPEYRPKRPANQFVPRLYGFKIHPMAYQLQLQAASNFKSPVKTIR
active: [1] 0.324
inactive: alvocidib -0.005 | Tubastatin A -0.012 | defactinib 0.025 | [2] 0.053 | encorafenib -0.026 | [3] -0.006 | alisertib -0.054 | [4] 0.052 | gefitinib -0.022

DOCK8 (UniProt Q8NF50)
inactive: alvocidib 0.019 | Tubastatin A -0.098 | [1] 0.007 | defactinib 0.001 | [2] -0.073 | encorafenib 0.003 | [3] 0.05 | alisertib -0.01 | [4] 0.014 | gefitinib 0.005

CTPS1 (UniProt P17812)
Sequence of UniProt P17812 (P17812 whole entry, looked up): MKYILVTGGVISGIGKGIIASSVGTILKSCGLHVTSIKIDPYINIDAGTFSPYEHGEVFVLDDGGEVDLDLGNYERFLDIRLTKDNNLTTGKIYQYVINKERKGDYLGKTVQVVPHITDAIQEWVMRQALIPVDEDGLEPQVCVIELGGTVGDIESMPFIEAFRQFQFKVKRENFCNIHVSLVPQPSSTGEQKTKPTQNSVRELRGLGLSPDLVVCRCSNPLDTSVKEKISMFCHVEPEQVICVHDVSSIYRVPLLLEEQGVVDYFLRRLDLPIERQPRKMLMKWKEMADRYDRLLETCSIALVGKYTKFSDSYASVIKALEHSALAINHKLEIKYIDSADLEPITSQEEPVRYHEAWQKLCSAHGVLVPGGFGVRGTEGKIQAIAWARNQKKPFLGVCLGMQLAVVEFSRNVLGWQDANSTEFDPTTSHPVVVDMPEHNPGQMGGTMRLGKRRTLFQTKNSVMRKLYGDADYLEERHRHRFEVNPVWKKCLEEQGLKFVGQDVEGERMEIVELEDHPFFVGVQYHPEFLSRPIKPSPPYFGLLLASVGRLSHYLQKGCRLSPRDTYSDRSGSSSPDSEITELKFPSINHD
inactive: alvocidib 0.006 | Tubastatin A -0.101 | [1] -0.021 | defactinib 0 | [2] -0.048 | encorafenib 0.016 | [3] 0.038 | alisertib -0.019 | [4] -0.001 | gefitinib -0.015

CMIP (UniProt Q8IY22)
inactive: alvocidib 0.002 | Tubastatin A -0.161 | [1] 0.001 | defactinib 0.061 | [2] -0.015 | encorafenib 0.078 | [3] 0.025 | alisertib -0.012 | [4] -0.016 | gefitinib 0.007

CKM (UniProt P06732)
Sequence of UniProt P06732 (P06732 whole entry, looked up): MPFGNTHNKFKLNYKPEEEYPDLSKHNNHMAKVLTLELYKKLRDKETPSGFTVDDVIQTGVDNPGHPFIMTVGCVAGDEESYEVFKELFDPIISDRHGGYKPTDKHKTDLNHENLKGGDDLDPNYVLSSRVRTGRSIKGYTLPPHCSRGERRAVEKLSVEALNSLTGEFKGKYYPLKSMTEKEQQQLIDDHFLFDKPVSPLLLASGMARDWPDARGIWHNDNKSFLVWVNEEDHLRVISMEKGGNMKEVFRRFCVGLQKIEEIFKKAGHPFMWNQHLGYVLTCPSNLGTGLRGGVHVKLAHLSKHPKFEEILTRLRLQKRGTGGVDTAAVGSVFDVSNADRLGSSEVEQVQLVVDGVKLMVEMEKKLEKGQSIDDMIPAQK
inactive: alvocidib -0.126 | Tubastatin A -0.091 | [1] -0.049 | defactinib -0.033 | [2] -0.037 | encorafenib 0.016 | [3] 0.026 | alisertib -0.015 | [4] 0.031 | gefitinib -0.065

CLASP2 isoform 3 (UniProt O75122)
inactive: alvocidib -0.151 | Tubastatin A -0.103 | [1] 0.007 | defactinib -0.051 | [2] -0.003 | encorafenib 0.035 | [3] -0.008 | alisertib 0.032 | [4] 0 | gefitinib -0.007

DMXL1 (UniProt Q9Y485)
inactive: alvocidib 0.01 | Tubastatin A -0.014 | [1] 0.019 | defactinib 0.024 | [2] 0.012 | encorafenib 0.055 | [3] -0.015 | alisertib -0.031 | [4] 0.009 | gefitinib 0.038

CUEDC2 (UniProt Q9H467)
Sequence of UniProt Q9H467 (Q9H467 whole entry, looked up): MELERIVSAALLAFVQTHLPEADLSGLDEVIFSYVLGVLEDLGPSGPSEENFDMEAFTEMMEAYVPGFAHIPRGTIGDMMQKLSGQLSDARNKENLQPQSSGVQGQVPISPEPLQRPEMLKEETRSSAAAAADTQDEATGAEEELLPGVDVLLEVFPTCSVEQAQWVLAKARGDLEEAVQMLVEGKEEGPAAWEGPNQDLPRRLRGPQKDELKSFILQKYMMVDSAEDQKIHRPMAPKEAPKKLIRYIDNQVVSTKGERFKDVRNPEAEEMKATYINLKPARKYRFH
inactive: alvocidib 0.054 | Tubastatin A 0.036 | [1] 0.03 | defactinib 0.055 | [2] 0.078 | encorafenib 0.006 | [3] -0.026 | alisertib -0.019 | [4] -0.009 | gefitinib 0.019

CSNK2A2 (UniProt P19784)
Sequence of UniProt P19784 (P19784 whole entry, looked up): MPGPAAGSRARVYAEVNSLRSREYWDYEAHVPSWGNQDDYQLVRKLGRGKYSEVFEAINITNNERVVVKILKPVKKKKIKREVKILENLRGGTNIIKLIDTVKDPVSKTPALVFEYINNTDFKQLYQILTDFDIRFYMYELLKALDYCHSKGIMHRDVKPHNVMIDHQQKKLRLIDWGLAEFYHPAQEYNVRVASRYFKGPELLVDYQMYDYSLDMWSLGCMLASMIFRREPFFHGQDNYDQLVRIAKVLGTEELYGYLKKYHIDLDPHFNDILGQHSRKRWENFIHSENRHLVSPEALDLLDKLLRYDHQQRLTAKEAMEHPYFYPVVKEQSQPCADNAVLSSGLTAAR
inactive: alvocidib 0.101 | Tubastatin A -0.059 | [1] 0.321 | defactinib 0.172 | [2] -0.022 | encorafenib -0.047 | [3] 0.012 | alisertib 0.078 | [4] 0.135 | gefitinib 0.004

CNST (UniProt Q6PJW8)
inactive: alvocidib 0 | Tubastatin A -0.055 | [1] 0.043 | defactinib 0.041 | [2] -0.027 | encorafenib 0.03 | [3] -0.096 | alisertib -0.031 | [4] 0.024 | gefitinib 0.002

CRABP2 (UniProt P29373)
Sequence of UniProt P29373 (P29373 whole entry, looked up): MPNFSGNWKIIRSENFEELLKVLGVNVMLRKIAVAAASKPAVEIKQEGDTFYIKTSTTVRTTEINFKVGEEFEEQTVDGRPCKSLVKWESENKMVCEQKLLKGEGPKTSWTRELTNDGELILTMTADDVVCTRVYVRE
inactive: alvocidib -0.025 | Tubastatin A -0.116 | [1] -0.04 | defactinib -0.015 | [2] 0.006 | encorafenib -0.209 | [3] 0.082 | alisertib -0.109 | [4] -0.018 | gefitinib 0.01

CHML (UniProt P26374)
inactive: alvocidib -0.019 | Tubastatin A 0.008 | [1] -0.004 | defactinib -0.025 | [2] 0.002 | encorafenib 0.003 | [3] 0.005 | alisertib 0.014 | [4] 0.011 | gefitinib 0.012

CKAP5 (UniProt Q14008)
inactive: alvocidib 0.008 | Tubastatin A -0.076 | [1] 0.019 | defactinib 0.008 | [2] 0.003 | encorafenib 0.013 | [3] 0.074 | alisertib 0.012 | [4] 0.007 | gefitinib -0.005

CLUH (UniProt O75153)
Sequence of UniProt O75153 (O75153 whole entry, looked up): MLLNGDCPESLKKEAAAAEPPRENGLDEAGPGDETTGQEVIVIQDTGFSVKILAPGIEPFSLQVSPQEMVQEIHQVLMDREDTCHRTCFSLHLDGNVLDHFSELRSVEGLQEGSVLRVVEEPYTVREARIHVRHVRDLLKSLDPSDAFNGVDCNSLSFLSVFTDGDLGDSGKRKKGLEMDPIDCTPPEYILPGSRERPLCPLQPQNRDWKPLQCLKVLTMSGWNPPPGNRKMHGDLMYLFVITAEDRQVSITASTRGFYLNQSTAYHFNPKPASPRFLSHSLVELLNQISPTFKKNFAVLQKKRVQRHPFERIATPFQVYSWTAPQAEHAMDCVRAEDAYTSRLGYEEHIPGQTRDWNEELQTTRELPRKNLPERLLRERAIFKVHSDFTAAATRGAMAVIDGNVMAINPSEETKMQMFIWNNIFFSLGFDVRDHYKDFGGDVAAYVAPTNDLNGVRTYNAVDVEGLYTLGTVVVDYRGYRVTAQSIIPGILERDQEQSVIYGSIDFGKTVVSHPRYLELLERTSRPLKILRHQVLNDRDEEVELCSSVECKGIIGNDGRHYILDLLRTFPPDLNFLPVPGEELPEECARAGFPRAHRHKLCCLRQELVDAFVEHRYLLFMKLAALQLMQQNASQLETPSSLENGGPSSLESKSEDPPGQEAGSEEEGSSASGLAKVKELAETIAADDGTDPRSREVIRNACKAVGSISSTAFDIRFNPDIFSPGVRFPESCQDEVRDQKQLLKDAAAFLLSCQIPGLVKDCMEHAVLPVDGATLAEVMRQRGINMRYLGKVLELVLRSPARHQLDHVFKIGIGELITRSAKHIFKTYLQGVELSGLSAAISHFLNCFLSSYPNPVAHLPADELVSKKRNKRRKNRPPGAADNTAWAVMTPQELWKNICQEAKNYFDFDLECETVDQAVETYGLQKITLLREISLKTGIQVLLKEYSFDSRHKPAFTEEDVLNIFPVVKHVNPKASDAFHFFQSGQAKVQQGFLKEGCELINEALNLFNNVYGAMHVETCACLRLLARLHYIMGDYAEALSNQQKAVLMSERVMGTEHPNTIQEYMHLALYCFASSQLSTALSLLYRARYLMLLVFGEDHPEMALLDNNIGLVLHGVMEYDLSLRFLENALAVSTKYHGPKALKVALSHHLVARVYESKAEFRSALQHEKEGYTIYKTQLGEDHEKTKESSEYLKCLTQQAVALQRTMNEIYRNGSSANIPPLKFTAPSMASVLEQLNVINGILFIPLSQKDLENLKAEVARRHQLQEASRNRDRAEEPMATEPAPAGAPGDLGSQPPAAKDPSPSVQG
inactive: alvocidib -0.022 | Tubastatin A -0.076 | [1] -0.076 | defactinib 0.002 | [2] -0.029 | encorafenib 0.007 | [3] 0.058 | alisertib -0.014 | [4] -0.014 | gefitinib 0.017

CLIP1 isoform 1 (UniProt P30622)
inactive: alvocidib -0.005 | Tubastatin A 0.038 | [1] 0.014 | defactinib -0.006 | [2] -0.008 | encorafenib 0.003 | [3] -0.03 | alisertib -0.016 | [4] 0.014 | gefitinib 0.001

DCUN1D4 isoform 3 (UniProt Q92564)
inactive: alvocidib -0.276 | Tubastatin A 0.081 | [1] 0.003 | defactinib 0.014 | [2] 0.035 | encorafenib 0.034 | [3] 0.131 | alisertib 0.055 | [4] -0.043 | gefitinib -0.049
